Assays:
Test in all cases: DAPPL (digital affinity profiling via proximity ligation, sequencing); 10 mM Tris-HCl pH 7.5, 50 mM NaCl, 1 mM DTT, 4% glycerol, room temperature, 30 min; GST-TFs on glutathione beads, 16-mer random dsDNA library, 0.1% formaldehyde crosslink after washing; high values mean tight binding
FLI1 = molecular target: T1, FLI1 (Homo sapiens, UniProt Q01543 1-452); details: protein: recombinant; tags: N-terminal GST; dsDNA, one strand shown
T1 sequence: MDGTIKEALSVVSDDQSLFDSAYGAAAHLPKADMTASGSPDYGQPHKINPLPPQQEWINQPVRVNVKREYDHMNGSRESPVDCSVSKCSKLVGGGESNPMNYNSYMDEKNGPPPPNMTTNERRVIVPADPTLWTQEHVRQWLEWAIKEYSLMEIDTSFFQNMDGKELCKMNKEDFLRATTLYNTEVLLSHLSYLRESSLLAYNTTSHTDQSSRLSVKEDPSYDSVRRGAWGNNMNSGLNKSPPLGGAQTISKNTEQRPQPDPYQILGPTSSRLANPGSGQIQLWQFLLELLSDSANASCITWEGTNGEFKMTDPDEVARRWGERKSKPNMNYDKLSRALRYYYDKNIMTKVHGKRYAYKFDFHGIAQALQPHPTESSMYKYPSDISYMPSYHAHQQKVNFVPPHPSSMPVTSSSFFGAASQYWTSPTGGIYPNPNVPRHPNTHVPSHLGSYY
Procedure, shortened: (§1)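 Human transcription factors were made in yeast as GST fusions, captured on glutathione beads and barcoded with DNA. With a tag-only sample included, the pool was incubated with 200 nmole of a random double-stranded 16-mer DNA library in Tris/NaCl/DTT/glycerol buffer at room temperature for 30 min, then crosslinked with 0.1% formaldehyde after washing, ligated by proximity, amplified and sequenced. For binding signal, each hexamer's read frequency for a factor is divided by its frequency for the tag-only sample.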

ELK1 = molecular target: T2, ELK1 (Homo sapiens, UniProt P19419 1-428); details: protein: recombinant; tags: N-terminal GST; dsDNA, one strand shown
T2 sequence: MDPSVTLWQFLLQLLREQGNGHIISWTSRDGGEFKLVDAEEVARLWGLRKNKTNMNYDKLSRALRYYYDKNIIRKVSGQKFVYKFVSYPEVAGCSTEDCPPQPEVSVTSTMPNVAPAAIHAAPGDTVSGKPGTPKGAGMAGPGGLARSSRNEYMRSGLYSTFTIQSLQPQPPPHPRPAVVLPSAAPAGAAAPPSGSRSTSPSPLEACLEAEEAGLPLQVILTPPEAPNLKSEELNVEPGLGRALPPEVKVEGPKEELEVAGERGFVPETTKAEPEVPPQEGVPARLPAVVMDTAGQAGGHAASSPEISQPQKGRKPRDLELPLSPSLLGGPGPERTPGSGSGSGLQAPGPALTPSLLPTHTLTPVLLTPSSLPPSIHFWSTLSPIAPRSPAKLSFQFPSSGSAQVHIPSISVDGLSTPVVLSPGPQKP
Procedure, shortened: as §1

GABPA = molecular target: T3, GABPA (Homo sapiens, UniProt Q06546 1-454); details: protein: recombinant; tags: N-terminal GST; dsDNA, one strand shown
T3 sequence: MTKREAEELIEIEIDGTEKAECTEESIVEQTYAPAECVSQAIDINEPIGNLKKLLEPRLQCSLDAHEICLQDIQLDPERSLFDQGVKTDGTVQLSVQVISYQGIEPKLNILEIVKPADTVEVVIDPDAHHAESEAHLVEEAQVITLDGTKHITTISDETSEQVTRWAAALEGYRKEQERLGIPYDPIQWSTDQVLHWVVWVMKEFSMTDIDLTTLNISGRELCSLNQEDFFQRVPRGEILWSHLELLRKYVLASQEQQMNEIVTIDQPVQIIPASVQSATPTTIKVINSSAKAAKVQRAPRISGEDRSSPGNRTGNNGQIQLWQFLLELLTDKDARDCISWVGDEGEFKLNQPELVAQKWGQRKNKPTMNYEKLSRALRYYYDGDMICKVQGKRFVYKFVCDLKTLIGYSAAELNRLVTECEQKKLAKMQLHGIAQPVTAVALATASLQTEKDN
Procedure, shortened: as §1

ERG = molecular target: T4, ERG (Homo sapiens, UniProt P11308 1-479); details: protein: recombinant; tags: N-terminal GST; dsDNA, one strand shown
T4 sequence: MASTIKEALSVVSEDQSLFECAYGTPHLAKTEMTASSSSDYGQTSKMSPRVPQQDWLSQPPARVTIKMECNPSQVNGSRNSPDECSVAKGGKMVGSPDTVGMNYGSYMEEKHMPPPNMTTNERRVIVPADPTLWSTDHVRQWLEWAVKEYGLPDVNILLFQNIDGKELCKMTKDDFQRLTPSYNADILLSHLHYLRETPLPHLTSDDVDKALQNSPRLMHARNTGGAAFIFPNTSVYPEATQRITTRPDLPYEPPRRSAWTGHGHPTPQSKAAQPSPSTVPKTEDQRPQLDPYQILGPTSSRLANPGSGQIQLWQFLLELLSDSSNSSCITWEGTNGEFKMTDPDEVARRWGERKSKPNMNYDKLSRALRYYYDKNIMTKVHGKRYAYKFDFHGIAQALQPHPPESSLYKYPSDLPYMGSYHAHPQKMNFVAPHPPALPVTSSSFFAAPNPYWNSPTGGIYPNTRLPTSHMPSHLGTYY
Procedure, shortened: as §1

ELF1 = ELF1 (Homo sapiens, UniProt P32519 1-619); details: protein: recombinant; tags: N-terminal GST; dsDNA, one strand shown
Procedure, shortened: as §1

SPI1 = SPI1 (Homo sapiens, UniProt P17947 1-270); details: protein: recombinant; tags: N-terminal GST; dsDNA, one strand shown
Procedure, shortened: as §1

SPIB = SPIB (Homo sapiens, UniProt Q01892 1-262); details: protein: recombinant; tags: N-terminal GST; dsDNA, one strand shown
Procedure, shortened: as §1

FEV = molecular target: T5, FEV (Homo sapiens, UniProt Q99581 1-238); details: protein: recombinant; tags: N-terminal GST; dsDNA, one strand shown
T5 sequence: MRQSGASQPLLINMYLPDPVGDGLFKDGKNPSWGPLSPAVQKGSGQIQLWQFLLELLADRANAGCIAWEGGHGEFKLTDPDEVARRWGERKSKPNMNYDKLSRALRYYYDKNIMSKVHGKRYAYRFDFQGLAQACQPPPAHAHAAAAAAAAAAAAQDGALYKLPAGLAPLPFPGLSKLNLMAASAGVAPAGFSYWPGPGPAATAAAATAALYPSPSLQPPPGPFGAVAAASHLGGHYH
Procedure, shortened: as §1

ETV5 = ETV5 (Homo sapiens, UniProt P41161 1-510); details: protein: recombinant; tags: N-terminal GST; dsDNA, one strand shown
Procedure, shortened: as §1

HSF1 = HSF1 (Homo sapiens, UniProt Q00613 1-529); details: protein: recombinant; tags: N-terminal GST; chain copies: 3; dsDNA, one strand shown
Procedure, shortened: as §1

SPIC = molecular target: T6, SPIC (Homo sapiens, UniProt Q8N5J4 1-248); details: protein: recombinant; tags: N-terminal GST; dsDNA, one strand shown
T6 sequence: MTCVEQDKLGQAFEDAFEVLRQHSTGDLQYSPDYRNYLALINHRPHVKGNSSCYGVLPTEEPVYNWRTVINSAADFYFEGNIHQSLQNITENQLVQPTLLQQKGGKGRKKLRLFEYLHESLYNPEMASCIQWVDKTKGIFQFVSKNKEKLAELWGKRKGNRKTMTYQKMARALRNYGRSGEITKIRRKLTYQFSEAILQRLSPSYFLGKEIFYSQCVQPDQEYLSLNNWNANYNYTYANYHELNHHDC
Procedure, shortened: as §1

ELF4 = ELF4 (Homo sapiens, UniProt Q99607 1-663); details: protein: recombinant; tags: N-terminal GST; dsDNA, one strand shown
Procedure, shortened: as §1

ELK4 = molecular target: T7, ELK4 (Homo sapiens, UniProt P28324-2 1-405); details: protein: recombinant; tags: N-terminal GST; dsDNA, one strand shown
T7 sequence: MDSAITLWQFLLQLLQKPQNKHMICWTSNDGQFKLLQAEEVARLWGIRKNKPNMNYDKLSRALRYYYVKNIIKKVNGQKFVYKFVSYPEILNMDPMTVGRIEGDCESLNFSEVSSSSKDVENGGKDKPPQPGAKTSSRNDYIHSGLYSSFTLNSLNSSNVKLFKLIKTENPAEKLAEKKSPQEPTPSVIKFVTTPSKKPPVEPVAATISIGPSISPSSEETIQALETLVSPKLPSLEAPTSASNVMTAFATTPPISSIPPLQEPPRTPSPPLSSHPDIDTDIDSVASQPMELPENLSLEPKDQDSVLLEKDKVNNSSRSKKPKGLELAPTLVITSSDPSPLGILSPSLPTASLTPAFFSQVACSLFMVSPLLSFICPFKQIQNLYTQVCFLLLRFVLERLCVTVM
Procedure, shortened: as §1

ETV2 = molecular target: T8, ETV2 (Homo sapiens, UniProt O00321 1-342); details: protein: recombinant; tags: N-terminal GST; dsDNA, one strand shown
T8 sequence: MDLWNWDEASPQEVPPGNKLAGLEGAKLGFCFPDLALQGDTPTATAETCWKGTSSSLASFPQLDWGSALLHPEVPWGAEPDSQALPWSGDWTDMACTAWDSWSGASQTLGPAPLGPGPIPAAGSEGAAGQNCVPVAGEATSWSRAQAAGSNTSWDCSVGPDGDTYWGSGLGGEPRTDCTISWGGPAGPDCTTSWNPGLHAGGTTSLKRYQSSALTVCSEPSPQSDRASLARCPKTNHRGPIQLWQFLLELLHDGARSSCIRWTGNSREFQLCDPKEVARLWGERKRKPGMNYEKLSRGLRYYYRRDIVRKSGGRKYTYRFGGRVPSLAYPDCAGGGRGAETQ
Procedure, shortened: as §1

ELF3 = molecular target: T9, ELF3 (Homo sapiens, UniProt P78545 1-371); details: protein: recombinant; tags: N-terminal GST; dsDNA, one strand shown
T9 sequence: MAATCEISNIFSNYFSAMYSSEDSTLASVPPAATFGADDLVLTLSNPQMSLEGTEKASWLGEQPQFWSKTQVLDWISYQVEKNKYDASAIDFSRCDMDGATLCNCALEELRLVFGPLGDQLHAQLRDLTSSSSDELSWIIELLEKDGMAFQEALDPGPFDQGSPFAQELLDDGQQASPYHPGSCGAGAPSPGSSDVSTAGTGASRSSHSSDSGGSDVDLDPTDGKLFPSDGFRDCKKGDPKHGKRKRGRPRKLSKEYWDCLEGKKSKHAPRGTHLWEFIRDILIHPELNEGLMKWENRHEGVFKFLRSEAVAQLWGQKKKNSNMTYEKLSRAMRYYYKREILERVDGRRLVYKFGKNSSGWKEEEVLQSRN
Procedure, shortened: as §1

CRX = CRX (Homo sapiens, UniProt O43186 1-299); details: protein: recombinant; tags: N-terminal GST; dsDNA, one strand shown
Procedure, shortened: as §1

ETV1 = ETV1 (Homo sapiens, UniProt P50549 1-477); details: protein: recombinant; tags: N-terminal GST; dsDNA, one strand shown
Procedure, shortened: as §1

EHF = molecular target: T10, EHF (Homo sapiens, UniProt Q9NZC4 1-300); details: protein: recombinant; tags: N-terminal GST; dsDNA, one strand shown
T10 sequence: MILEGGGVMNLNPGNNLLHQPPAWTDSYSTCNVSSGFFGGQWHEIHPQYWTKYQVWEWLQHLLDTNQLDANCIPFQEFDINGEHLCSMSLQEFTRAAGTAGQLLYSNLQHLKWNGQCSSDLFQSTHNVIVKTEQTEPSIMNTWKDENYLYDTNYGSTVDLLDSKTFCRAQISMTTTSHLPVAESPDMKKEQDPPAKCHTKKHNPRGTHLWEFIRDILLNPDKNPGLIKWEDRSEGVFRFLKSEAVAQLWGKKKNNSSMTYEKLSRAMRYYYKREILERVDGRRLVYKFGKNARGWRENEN
Procedure, shortened: as §1

Sequence of CRX (O43186 whole entry): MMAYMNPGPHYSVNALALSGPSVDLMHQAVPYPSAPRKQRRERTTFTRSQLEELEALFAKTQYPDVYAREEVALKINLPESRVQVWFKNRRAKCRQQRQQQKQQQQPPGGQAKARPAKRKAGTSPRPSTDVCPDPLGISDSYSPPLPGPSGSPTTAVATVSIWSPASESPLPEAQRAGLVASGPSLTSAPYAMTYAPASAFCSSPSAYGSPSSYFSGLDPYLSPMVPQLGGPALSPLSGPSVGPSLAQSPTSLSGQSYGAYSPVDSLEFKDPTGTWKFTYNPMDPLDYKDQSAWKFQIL
Sequence of ELF4 (Q99607 whole entry): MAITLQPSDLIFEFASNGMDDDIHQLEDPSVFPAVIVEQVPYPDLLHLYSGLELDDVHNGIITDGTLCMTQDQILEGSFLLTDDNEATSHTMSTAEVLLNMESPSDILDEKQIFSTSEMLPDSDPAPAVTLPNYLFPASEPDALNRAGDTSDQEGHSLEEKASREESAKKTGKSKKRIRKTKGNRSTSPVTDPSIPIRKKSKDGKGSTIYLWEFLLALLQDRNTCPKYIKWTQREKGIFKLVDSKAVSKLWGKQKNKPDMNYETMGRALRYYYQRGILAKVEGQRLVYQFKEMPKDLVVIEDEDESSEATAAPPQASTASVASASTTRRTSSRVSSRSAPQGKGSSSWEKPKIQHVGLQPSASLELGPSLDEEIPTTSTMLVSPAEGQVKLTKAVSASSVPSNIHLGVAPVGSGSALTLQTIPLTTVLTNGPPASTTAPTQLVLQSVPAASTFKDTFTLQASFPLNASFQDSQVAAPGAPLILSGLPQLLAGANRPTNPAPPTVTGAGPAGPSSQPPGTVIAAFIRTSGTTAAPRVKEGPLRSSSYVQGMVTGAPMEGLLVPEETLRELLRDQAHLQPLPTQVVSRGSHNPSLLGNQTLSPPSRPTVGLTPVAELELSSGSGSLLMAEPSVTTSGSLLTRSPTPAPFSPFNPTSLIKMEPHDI
Sequence of ELF1 (P32519 whole entry): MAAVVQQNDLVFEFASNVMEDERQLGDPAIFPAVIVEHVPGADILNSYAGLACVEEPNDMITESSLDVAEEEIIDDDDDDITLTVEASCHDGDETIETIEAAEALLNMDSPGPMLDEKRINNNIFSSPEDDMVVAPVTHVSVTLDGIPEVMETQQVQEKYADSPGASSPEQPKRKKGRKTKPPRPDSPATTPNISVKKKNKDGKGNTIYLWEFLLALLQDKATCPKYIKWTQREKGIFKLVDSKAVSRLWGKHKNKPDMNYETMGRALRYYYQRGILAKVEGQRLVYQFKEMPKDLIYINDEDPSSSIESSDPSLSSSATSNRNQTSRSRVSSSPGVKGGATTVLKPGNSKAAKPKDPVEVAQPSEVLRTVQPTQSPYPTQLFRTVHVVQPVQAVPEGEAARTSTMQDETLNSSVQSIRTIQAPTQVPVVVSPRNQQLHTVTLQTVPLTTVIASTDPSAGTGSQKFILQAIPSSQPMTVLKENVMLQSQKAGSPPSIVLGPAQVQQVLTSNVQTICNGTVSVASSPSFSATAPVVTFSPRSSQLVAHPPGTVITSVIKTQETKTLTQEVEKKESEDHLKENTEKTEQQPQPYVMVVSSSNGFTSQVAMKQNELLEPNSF
Sequence of ETV1 (P50549 whole entry): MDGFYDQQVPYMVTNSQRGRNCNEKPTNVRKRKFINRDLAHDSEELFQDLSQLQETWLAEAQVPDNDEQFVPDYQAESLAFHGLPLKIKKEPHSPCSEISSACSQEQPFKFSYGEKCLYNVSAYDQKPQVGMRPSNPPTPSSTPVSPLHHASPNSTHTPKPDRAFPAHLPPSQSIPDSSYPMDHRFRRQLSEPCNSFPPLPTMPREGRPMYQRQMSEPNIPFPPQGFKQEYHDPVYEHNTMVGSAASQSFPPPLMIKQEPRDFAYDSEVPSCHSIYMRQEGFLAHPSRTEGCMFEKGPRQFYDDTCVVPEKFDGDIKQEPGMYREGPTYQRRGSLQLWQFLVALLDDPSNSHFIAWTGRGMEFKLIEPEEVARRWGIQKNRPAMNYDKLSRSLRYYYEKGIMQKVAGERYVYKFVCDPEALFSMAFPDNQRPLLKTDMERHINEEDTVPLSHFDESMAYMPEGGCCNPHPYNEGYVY
Sequence of SPIB (Q01892 whole entry): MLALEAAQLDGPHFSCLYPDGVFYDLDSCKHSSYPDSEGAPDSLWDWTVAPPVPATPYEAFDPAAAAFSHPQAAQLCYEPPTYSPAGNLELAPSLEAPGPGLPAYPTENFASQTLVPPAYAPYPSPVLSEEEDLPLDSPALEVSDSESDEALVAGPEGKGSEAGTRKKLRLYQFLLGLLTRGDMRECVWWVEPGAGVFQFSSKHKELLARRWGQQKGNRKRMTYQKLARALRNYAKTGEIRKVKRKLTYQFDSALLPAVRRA
Sequence of ETV5 (P41161 whole entry): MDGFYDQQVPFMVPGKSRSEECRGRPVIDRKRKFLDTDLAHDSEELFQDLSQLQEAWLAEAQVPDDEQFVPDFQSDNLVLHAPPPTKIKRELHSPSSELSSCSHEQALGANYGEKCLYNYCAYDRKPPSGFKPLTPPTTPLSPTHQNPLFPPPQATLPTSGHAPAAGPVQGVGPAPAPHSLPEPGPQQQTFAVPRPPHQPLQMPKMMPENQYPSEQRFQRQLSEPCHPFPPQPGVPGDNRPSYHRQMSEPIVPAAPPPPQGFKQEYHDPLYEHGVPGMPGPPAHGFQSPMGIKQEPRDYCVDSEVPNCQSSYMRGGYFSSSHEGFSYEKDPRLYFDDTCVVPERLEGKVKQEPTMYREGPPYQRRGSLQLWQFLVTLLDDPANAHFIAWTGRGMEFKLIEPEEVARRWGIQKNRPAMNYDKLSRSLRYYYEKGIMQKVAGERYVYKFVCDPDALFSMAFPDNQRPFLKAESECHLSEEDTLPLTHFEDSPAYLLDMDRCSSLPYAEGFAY
Sequence of HSF1 (Q00613 whole entry): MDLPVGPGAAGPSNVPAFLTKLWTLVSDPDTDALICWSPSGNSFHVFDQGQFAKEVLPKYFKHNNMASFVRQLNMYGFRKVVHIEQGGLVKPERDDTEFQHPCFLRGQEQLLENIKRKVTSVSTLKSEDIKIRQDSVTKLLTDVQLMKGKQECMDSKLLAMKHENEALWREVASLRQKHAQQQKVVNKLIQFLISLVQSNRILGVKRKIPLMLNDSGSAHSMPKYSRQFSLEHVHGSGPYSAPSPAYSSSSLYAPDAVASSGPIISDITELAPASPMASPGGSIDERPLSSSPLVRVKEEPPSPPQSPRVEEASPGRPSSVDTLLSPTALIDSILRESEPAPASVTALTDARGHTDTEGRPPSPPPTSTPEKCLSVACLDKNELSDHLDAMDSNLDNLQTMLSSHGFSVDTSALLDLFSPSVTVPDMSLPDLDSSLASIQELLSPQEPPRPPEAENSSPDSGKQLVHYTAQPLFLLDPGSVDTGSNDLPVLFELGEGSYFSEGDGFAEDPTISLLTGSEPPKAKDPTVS

## TTCGGC
FLI1
  binding signal: 1.03 fold enrichment (6-mer frequency, TF over GST control)
ELK1
  binding signal: 1.14 fold enrichment (6-mer frequency, TF over GST control)
GABPA
  binding signal: 1.22 fold enrichment (6-mer frequency, TF over GST control)
ERG
  binding signal: 1.08 fold enrichment (6-mer frequency, TF over GST control)
ELF1
  binding signal: 1 fold enrichment (6-mer frequency, TF over GST control)
SPI1
  binding signal: 1.04 fold enrichment (6-mer frequency, TF over GST control)
SPIB
  binding signal: 1.02 fold enrichment (6-mer frequency, TF over GST control)
FEV
  binding signal: 1 fold enrichment (6-mer frequency, TF over GST control)
ETV5
  binding signal: 1.02 fold enrichment (6-mer frequency, TF over GST control)
HSF1
  binding signal: 1.05 fold enrichment (6-mer frequency, TF over GST control)
SPIC
  binding signal: 1.1 fold enrichment (6-mer frequency, TF over GST control)
ELF4
  binding signal: 1.19 fold enrichment (6-mer frequency, TF over GST control)
ELK4
  binding signal: 1.07 fold enrichment (6-mer frequency, TF over GST control)
ETV2
  binding signal: 1.22 fold enrichment (6-mer frequency, TF over GST control)
ELF3
  binding signal: 1.07 fold enrichment (6-mer frequency, TF over GST control)
CRX
  binding signal: 1.1 fold enrichment (6-mer frequency, TF over GST control)
ETV1
  binding signal: 1.14 fold enrichment (6-mer frequency, TF over GST control)

## ATTAAG
FLI1
  binding signal: 1.04 fold enrichment (6-mer frequency, TF over GST control)
ELK1
  binding signal: 1.07 fold enrichment (6-mer frequency, TF over GST control)
GABPA
  binding signal: 1.09 fold enrichment (6-mer frequency, TF over GST control)
ERG
  binding signal: 1.01 fold enrichment (6-mer frequency, TF over GST control)
ELF1
  binding signal: 1.08 fold enrichment (6-mer frequency, TF over GST control)
EHF
  binding signal: 1.04 fold enrichment (6-mer frequency, TF over GST control)
SPI1
  binding signal: 1.03 fold enrichment (6-mer frequency, TF over GST control)
SPIB
  binding signal: 1.06 fold enrichment (6-mer frequency, TF over GST control)
FEV
  binding signal: 1.02 fold enrichment (6-mer frequency, TF over GST control)
ETV5
  binding signal: 1.01 fold enrichment (6-mer frequency, TF over GST control)
HSF1
  binding signal: 2 fold enrichment (6-mer frequency, TF over GST control)
SPIC
  binding signal: 1.04 fold enrichment (6-mer frequency, TF over GST control)
ELF4
  binding signal: 1.06 fold enrichment (6-mer frequency, TF over GST control)
ELK4
  binding signal: 1.04 fold enrichment (6-mer frequency, TF over GST control)
ETV2
  binding signal: 1.03 fold enrichment (6-mer frequency, TF over GST control)
ELF3
  binding signal: 1.14 fold enrichment (6-mer frequency, TF over GST control)
CRX
  binding signal: 3.35 fold enrichment (6-mer frequency, TF over GST control)
ETV1
  binding signal: 1.03 fold enrichment (6-mer frequency, TF over GST control)
